The text below walks through data of PubChem BioAssay (NCI).

Structures are written as SMILES. Several values for one entry are separate records, joined by “and”; a condition that tells them apart may be missing. Identical values can stand only once. This is part of a sample that, as a whole, favours compounds with a hit. Of some 83,000 tested, about 20% had one in any assay.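 How to read the values: 0–100, growth inhibition (40 = 60% inhibited); 0, no net growth; -100 to 0, cell death (-40 = 40% of starting cells died; -100 = all dead).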 A number with no mark means an inactive call. Activity calls are given as the source filed them. The calls were made as follows: active = growth percent below 10; inactive = the rest.

Among the test systems are SR leukemia; RPMI-8226 leukemia; OVCAR-8 ovarian; OVCAR-5 ovarian; OVCAR-4 ovarian; SK-OV-3 ovarian; OVCAR-3 ovarian; HS 578T breast; NCI/ADR-RES ovarian; T-47D breast; BT-549 breast; MDA-MB-435 melanoma; SW-620 colon; MCF7 breast; HCT-116 colon; HCC-2998 colon; KM12 colon; IGROV1 ovarian.
Common to all, as to experiment: NCI-60 one-dose screen, 48 h (100 = growth as untreated, 0 = no growth, -100 = all killed)
Holding throughout (details): 10 µM unless noted

For `CN1C2CCC1[C@@H](COC(=O)c1ccccc1)[C@@H](O)C2` (some centres undefined), the growth in the experiment with SR leukemia was 105%; in the experiment with RPMI-8226 leukemia, 77.7%; in the experiment with OVCAR-8 ovarian it was 103%; in the experiment with OVCAR-5 ovarian it was 106%; in the experiment with OVCAR-4 ovarian, 103%; with SK-OV-3 ovarian, 107%. For the same compound, the growth in the experiment on OVCAR-3 ovarian was 111%; with HS 578T breast, 119%; in the experiment on NCI/ADR-RES ovarian it was 110%; in the experiment on T-47D breast it was 124%; in the experiment on BT-549 breast, 143%; with MDA-MB-435 melanoma, 121%. Further, the growth is 111% in the experiment on SW-620 colon; 97.3% in the experiment on MCF7 breast; 101% in the experiment with HCT-116 colon; 105% with HCC-2998 colon; 103% in the experiment on KM12 colon.

On to `c1ccc2c(c1)O[As](O[As]1Oc3ccccc3O1)O2`, for which the growth in the experiment on SR leukemia is 2.68% (active); in the experiment with RPMI-8226 leukemia, -14.9% (active); in the experiment with OVCAR-8 ovarian, 23.3%; in the experiment with OVCAR-5 ovarian, 40.6%; in the experiment with OVCAR-4 ovarian, 40.3%; in the experiment with SK-OV-3 ovarian, 75.6%. In addition, the growth in the experiment with IGROV1 ovarian is 6.22% (active); in the experiment on OVCAR-3 ovarian, 14.2%; in the experiment on HS 578T breast, 38.8%; in the experiment with NCI/ADR-RES ovarian, 50.1%; with T-47D breast, 14.3%; with MDA-MB-435 melanoma, 41.2%. The growth with SW-620 colon is 25.5%; in the experiment with MCF7 breast, 12.7%; with HCT-116 colon, 43.1%; with KM12 colon it was 69.8%.

`CCOC(=O)c1c(SC)nc(-c2ccc(Cl)cc2)sc1=N`: the growth with MCF7 breast was -8.27% [100 µM] (active) and 5.36% [100 µM] (active).
